Test [1] has as its system Plasmodium falciparum Sir2 (PF13_0152, Sir2A). In words: Plasmodium falciparum Sir2A binding compounds – biochemical, small-molecule microarray, 635 nm fluorescence, primary screen (AID 1098).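 Note: score merges spot fluorescence intensity with its signal-to-noise ratio.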 Conditions: fluorescence 635 nm, higher = more signal.
Test [2] is described as follows: probe aDKK1 binding to arrayed compounds – biochemical, biotinylated probe, 635/667 nm fluorescence, primary screen (AID 1099).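 Note: score merges 667nm spot fluorescence with signal to noise across triplicate slides; reference of the scale not given here.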 The settings on record: small-molecule microarray, higher = more signal.
Test [3] is described as follows: probe aCHRDL2 binding to arrayed compounds – biochemical, biotinylated probe, 635/667 nm fluorescence, primary screen (AID 1100). Conditions: small-molecule microarray, higher = more signal.
Test [4] in a line: change in splice reporter luminescence, either direction, cell-based, HEK293, spliceosome inhibition project, primary screen (AID 1101).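 Note: HEK293 cells carrying a splicing-competent luciferase reporter gene; test concentration not given here.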 Conditions: HEK293 splicing luciferase reporter, 24 h, higher = more signal, called active from +8 up or from −8 down. (Reporter assays use an easily measured gene product as a stand-in for the process of interest.)
Test [5] concerns the target Fibroblast growth factor 10 (Homo sapiens) (UniProt O15520). In words: compounds binding fibroblast growth factor 10 – biochemical, small-molecule microarray, 635 nm fluorescence, primary screen (AID 1102). Conditions: FGF10 binding, fluorescence 635 nm, higher = more signal.
Test [6] concerns glycogen synthase kinase-3 (GSK3A per assay name; protocol says GSK3B). In words: compounds binding glycogen synthase kinase-3 – biochemical, small-molecule microarray, 635 nm fluorescence, GSK3A, primary screen (AID 1103). Note: the record names both GSK3A and GSK3B. Conditions: fluorescence 635 nm, higher = more signal.
The target in test [7] is Epidermal growth factor receptor (Homo sapiens) (UniProt P00533). The test is described as follows: compounds binding epidermal growth factor receptor – biochemical, small-molecule microarray, 635 nm fluorescence, primary screen (AID 1104).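 Note: score merges 667 nm emission intensity with spot signal to noise over triplicate slides.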 The settings on record: EGFR binding, higher = more signal.
Test [8] concerns the target Follistatin-related protein 3 (Homo sapiens) (UniProt O95633). The test is described as follows: compounds binding follistatin-related protein 3 – biochemical, small-molecule microarray, 635 nm fluorescence, primary screen (AID 1105).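 Note: score merges emission near 667 nm and signal to noise per printed spot across three slides.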 The settings on record: FSTL3 binding, higher = more signal.
Test [9] concerns the target Dickkopf-related protein 1 (Homo sapiens) (UniProt O94907). The test is described as follows: small molecules binding DKK1 protein – biochemical, small-molecule microarray, 635 nm fluorescence scan, primary screen (AID 1106).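 Note: score merges emission near 667 nm with signal to noise over three replicate slides.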 The settings on record: higher = more signal.
Test [10] deals with Inhibin beta A chain (activin A). In words: small molecules binding activin A – biochemical, small-molecule microarray, 635 nm fluorescence scan, primary screen (AID 1107).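 Note: mouse activin A protein probed at 4.33 µg/mL on printed slides; score merges bound-protein fluorescence near 667 nm with spot signal-to-noise.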 Conditions: INHBA, higher = more signal.

Calls of active or inactive are those of the source.

Chain of Epidermal growth factor receptor (Homo sapiens) (P00533 whole entry, looked up): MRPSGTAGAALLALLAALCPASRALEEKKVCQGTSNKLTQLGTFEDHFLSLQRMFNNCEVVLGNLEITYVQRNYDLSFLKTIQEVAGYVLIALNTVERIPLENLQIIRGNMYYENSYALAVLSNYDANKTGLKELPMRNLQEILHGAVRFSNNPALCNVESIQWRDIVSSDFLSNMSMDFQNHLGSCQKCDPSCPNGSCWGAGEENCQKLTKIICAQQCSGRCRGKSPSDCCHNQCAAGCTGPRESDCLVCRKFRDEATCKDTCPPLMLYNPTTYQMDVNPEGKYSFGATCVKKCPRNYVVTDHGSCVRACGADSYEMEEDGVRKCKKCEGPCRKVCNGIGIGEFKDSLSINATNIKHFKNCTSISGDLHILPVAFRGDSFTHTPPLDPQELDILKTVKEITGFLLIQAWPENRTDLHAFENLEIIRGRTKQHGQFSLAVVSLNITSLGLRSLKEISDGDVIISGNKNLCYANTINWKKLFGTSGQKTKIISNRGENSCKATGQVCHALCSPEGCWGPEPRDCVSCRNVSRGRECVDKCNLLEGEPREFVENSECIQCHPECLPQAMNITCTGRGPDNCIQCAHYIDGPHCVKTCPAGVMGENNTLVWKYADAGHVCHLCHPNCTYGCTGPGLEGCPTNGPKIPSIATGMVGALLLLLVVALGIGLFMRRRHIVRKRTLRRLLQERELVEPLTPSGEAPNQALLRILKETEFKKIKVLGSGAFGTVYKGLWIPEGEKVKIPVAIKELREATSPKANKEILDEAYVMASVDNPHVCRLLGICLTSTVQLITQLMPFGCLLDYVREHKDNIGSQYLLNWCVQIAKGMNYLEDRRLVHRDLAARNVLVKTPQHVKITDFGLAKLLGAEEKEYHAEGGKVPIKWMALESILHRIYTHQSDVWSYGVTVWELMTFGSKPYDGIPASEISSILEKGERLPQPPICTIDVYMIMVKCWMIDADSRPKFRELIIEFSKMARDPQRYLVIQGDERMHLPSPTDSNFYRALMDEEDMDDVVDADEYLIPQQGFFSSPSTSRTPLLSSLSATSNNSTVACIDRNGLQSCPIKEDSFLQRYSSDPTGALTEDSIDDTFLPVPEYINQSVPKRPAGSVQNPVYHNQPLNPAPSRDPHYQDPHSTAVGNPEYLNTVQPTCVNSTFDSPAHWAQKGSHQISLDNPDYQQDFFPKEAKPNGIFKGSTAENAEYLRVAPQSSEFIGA
Chain of Follistatin-related protein 3 (Homo sapiens) (O95633 whole entry, looked up): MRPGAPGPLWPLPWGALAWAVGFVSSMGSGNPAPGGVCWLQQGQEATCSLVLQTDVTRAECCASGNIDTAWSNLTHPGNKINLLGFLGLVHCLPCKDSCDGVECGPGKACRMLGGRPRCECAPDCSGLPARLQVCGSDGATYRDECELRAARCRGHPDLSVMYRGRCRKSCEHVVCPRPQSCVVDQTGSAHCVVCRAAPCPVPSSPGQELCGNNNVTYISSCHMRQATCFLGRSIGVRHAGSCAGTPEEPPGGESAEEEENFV
Chain of Dickkopf-related protein 1 (Homo sapiens) (O94907 whole entry, looked up): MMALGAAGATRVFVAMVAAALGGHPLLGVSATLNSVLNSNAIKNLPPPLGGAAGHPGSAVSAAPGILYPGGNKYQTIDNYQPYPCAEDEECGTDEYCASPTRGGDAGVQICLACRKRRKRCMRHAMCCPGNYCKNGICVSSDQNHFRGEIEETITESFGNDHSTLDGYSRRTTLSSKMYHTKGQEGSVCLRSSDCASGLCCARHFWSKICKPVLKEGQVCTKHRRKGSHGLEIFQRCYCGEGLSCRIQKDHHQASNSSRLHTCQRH
Chain of Fibroblast growth factor 10 (Homo sapiens) (O15520 whole entry, looked up): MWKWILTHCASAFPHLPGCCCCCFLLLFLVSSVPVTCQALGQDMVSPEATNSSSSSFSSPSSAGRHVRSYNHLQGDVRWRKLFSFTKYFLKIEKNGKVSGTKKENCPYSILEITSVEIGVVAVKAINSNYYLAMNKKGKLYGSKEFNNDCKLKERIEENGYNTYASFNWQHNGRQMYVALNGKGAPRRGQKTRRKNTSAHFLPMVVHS

Turning to `CCOC(=O)C[C@H]1[C@H](OC(=O)c2cc3ccccc3oc2=O)[C@@H](NC(=O)C2CCCCC2)c2cc(OCCCO)ccc2N1C(=O)Cc1ccc(OC)cc1`, the composite z-score was 0.199 in test [1]; 0.0483 in [2]; 0.0801 in test [3]; 1 in test [5]; 0.469 in test [6]; 0.193 in [7]. For the same compound, the composite z-score came out at 0.397 in test [8], 0.447 in test [9] and 0.6 in [10]. The z-score in test [4] was 0.0427 (inactive).

For the compound `CCOC(=O)C1=CC[C@@H](c2ccccc2Cl)N(S(=O)(=O)c2ccc(C)cc2)[C@H]1c1cccc(OC)c1`, the composite z-score in test [1] was 0.662; in test [2], -0.0972; in test [3], -0.335; in [5], 0.331; in test [6], 0.269; in test [7] it was -0.055. Further, the figures for the composite z-score in test [8], in test [9] and in test [10] were 0.536, -0.237 and 0.406, respectively. For the same compound, the z-score in test [4] was 0.751 (inactive).

As for `CCCCCCCCCCC(O)C1C=CC2C(=O)N(C)C(=O)C2N1N1CCCCC1` (stereo not given), the composite z-score in test [1] is 0.331; in test [2], -0.267; in test [3], 0.598; in test [5], -1.9; in [6] it was -1.41; in test [7] it was -2.01. Also, the composite z-score in [8] was -1.63; in test [9] it was -1.29; in test [10] it was 1.35. The z-score in [4] is 1.53 (inactive).

Consider `NC(=O)[C@@]1(CCS(=O)(=O)c2ccccc2)COC(c2ccc(OCCCO)cc2)=N1`, for which the composite z-score in test [1] is 1.35; in test [2], 0.628; in [3], 0.831; in test [5] it was 0.19; in test [6], -0.123; in test [7], -0.143. Besides, the composite z-score was -0.232 in [8], -0.526 in test [9] and 1.21 in test [10]. In addition, in test [4], the z-score is 0.129 (inactive).

Turning to `CC(C)CNC(=O)[C@@]1(C)c2ccccc2C(=O)N(Cc2cc(F)cc(C(F)(F)F)c2)[C@H]1c1ccc(CO)cc1`, the composite z-score in test [1] is 0.972; in test [2], -0.162; in test [3], 0.35; in test [5], 0.398; in test [6], 0.729; in [7], 0.181. Moreover, the composite z-score in [8] worked out at 0.379; in test [9], 0.343; in test [10] it was 0.938. In addition, the z-score in test [4] is 0.451 (inactive).

As to `CC(C)c1ccc(NN2C(C(O)C(C)C)C=CC3C(=O)N(c4ccccc4)C(=O)C32)cc1` (stereo not given), the composite z-score in test [1] is 1.06; in [2] it was 1.26; in test [3], 1.14; in test [5], 0.651; in test [6], 1.31; in test [7] it was 0.389. The results for the composite z-score in [8], in test [9] and in test [10] were 0.926, -0.103 and 0.496, respectively. Besides, the z-score in [4] was 0.437 (inactive).

Turning to `Cc1ccccc1C(O)C1C=CC2C(=O)N(c3ccccc3)C(=O)C2N1Nc1ccccc1F` (stereo not given), the composite z-score in test [1] was 1.31; in test [2] it was 0.938; in test [3], 1.23; in test [5], 0.77; in test [6] it was 0.45; in test [7], 0.153. The composite z-score in test [8] was 0.836; in [9] it was -0.6; in test [10], 1.04. Besides, the z-score in [4] was 0.476 (inactive).

Turning to `C[N+](C)(C)CCCC[C@@H]1NC(=O)[C@H]2C[C@@H](C(=O)NCCCCCNC(=O)CS)[C@@H](c3ccc(O)cc3)N2C1=O`, the composite z-score in [1] is 1.43; in [2], -0.0443; in test [3], 0.161; in [5], 0.499; in test [6], 0.57; in test [7], 0.0872. Besides, the figures for the composite z-score in test [8], in test [9] and in test [10] were -0.0399, 0.312 and 0.425, respectively. Moreover, the z-score in test [4] was -0.744 (inactive).

Turning to `COC(=O)[C@@]1(Cc2ccc(F)cc2)[C@H]2c3cc(C(=O)N4CCCC4)n(CCO)c3C[C@H]2CN1C(=O)c1ccccc1`, the composite z-score in [1] was 1.33; in test [2], 0.532; in [3], 0.977; in [5], 0.597; in test [6] it was -0.166; in test [7], -0.244. For the same compound, the results for the composite z-score in test [8], in [9] and in test [10] were -0.479, -0.572 and 0.671, respectively. The z-score in test [4] was -0.495 (inactive).

For `NC(=O)NCC#Cc1ccc2c(c1)[C@]1(C(=O)N2)[C@H](C(=O)N2CCCCCCC2)[C@H]2C(=O)O[C@H](c3ccccc3)[C@H](c3ccccc3)N2[C@@H]1c1ccc(O)cc1`, the composite z-score in test [1] worked out at 1.63; in test [2], 2.7; in test [3], 1.47; in [5], 1.4; in test [6] it was 0.919; in test [7] it was 1.27. For the same compound, the values for the composite z-score in test [8], in test [9] and in [10] were 1.51, 1.63 and 1.49, respectively. The z-score in [4] was -0.15 (inactive).

Take `COC(=O)C1=CC(CCCO)=CC(c2ccc(CN3CCCC3)cc2)N(Cc2sc3ccccc3c2Cl)C=C1C(=O)OC` (stereo not given): the composite z-score in [1] amounted to 1.81; in test [2], 0.81; in test [3] it was 1.05; in test [5], 1.37; in test [6] it was 1.32; in test [7], 0.526. Besides, the composite z-score was 0.708 in test [8], 0.227 in [9] and 0.375 in [10]. Moreover, the z-score in test [4] was -0.855 (inactive).

Consider `O=C(NCC(F)(F)F)[C@@H]1c2ccccc2C(=O)N(CC23CC4CC(CC(C4)C2)C3)[C@H]1c1ccc(CO)cc1`, for which the composite z-score in test [1] was 0.586; in test [2] it was -0.0677; in test [3] it was -0.217; in [5] it was 0.75; in [6], 0.804; in [7], 0.169. Moreover, the composite z-score in [8] amounted to 0.858; in test [9], 0.26; in test [10], 0.47. For the same compound, the z-score in test [4] was -1.32 (inactive).

For the compound `CC(C)C[C@@H]1NC(=O)C([C@@H](C)OCc2ccccc2)NC(=O)[C@@]23C(=O)N[C@@H](Cc4ccccc4)C2[C@H](C)[C@@]2(C)O[C@H]2C3/C=C/CC/C=C/CNC1=O` (stereo not given in full), the composite z-score in [1] is 1.38; in [2], -0.309; in test [3], -0.475; in test [5] it was 0.699; in test [6] it was 0.517; in [7], 0.432. The composite z-score was found to be 0.721 in [8], 0.445 in [9] and 1.13 in test [10]. In test [4], the z-score was -1.62 (inactive).

For the compound `COC(=O)[C@@]1(Cc2ccc(OC)cc2)[C@H]2c3cc(C(=O)N(C)C)n(Cc4ccsc4Br)c3C[C@H]2CN1C(=O)c1ccccc1`, the composite z-score is 0.895 in test [1]; 1.08 in [2]; 0.826 in test [3]; -0.0197 in test [5]; -0.288 in test [6]; 0.374 in [7]. In addition, the composite z-score in test [8] is -0.288; in [9] it was -0.414; in test [10], 0.758. Besides, the z-score in [4] is -1.84 (inactive).

As to `COC(=O)[C@@]1(Cc2ccccc2)[C@H]2c3cc(C(=O)N4CCCC4)n(Cc4ccc(C(F)(F)F)nc4)c3C[C@H]2CN1C(=O)c1ccccc1`, the composite z-score turned out to be 1.28 in [1]; 0.568 in [2]; 1.02 in [3]; 0.881 in test [5]; 1.32 in [6]; 0.0424 in test [7]. The results for the composite z-score in [8], in test [9] and in [10] were 1.1, -0.269 and 0.634, respectively. Further, in test [4], the z-score is -0.434 (inactive).

On to `COCCOC(=O)N1C(=O)[C@@]2(c3cc(C#CC4(O)CCCCCC4)ccc31)[C@H](C(=O)N1CCc3cc(OC)c(OC)cc3C1)[C@H]1C(=O)O[C@H](c3ccccc3)[C@H](c3ccccc3)N1[C@@H]2c1ccc(O)cc1`, for which the composite z-score in test [1] was determined as 0.974; in test [2], 0.142; in test [3], 0.248; in test [5], 1.02; in [6] it was 1.32; in test [7] it was 0.648. Further, the composite z-score in test [8] stood at 1.02; in test [9], 0.639; in [10], 0.122. The z-score in test [4] is 0.543 (inactive).

In the case of `CC(c1ccccc1)C(O)C1C=CC2C(=O)N(c3ccccc3)C(=O)C2N1Nc1ccc(C#N)cc1` (stereo not given), the composite z-score was found to be 1.27 in [1]; 0.0897 in test [2]; 0.582 in test [3]; 0.975 in test [5]; 1.32 in [6]; 0.702 in test [7]. Moreover, the composite z-score in test [8] is 1.48; in [9], -0.163; in test [10], 0.251. Also, the z-score in test [4] is -0.44 (inactive).

The values above are taken from PubChem BioAssay.
